From PubChem BioAssay come the findings set out here.

Unmarked numbers belong to inactive results. Active and inactive are the calls of the source. The rule behind the calls is not given here.

Test [1] relates to Botulinum neurotoxin type F light chain protease (Clostridium botulinum). The experiment in a line: Botulinum neurotoxin type F light chain protease inhibition, multiplex microsphere flow cytometry, validation set (AID 588459). The note with it: multiplex microsphere protease substrate cleavage assay, at 10 µM, active compounds read high. A general note: Flow cytometry measures light scatter and fluorescence of single cells or particles in a stream.

Test [2] has as its target Botulinum neurotoxin type A (Clostridium botulinum) (UniProt P0DPI0). The experiment in a line: BoNT/A light chain protease inhibitors, biochemical, multiplex microsphere flow cytometry, validation set (AID 588460). The note with it: at 10 µM, active compounds read high.
Test [3] deals with Lethal factor (Bacillus anthracis) (UniProt P15917). As to the kind of experiment: Lethal factor protease inhibitors, Bacillus anthracis, multiplex microsphere cleavage assay, validation set (AID 588461). The settings on record: flow cytometry, at 10 µM, active compounds read high.

One may read the inhibition as the drop in the measured response relative to a control, in per cent. Take `O=C(NC1CCCCC1)N1CCc2[nH]c3ccccc3c2C1`: the inhibition in test [1] is 36.5% (active); in test [2], 3.5%; in test [3], 5%.
With `O=C(Nc1ccc(Oc2c(F)c(F)c(F)c(F)c2F)cc1)OC1CCN2Cc3ccccc3N=C12` (stereo not given), the values for the inhibition in test [1], in test [2] and in test [3] were -1.9%, -1.4% and 2.6%, respectively.
Take `COc1ccc(-c2noc(CCc3ccccc3)n2)cc1`: the inhibition in test [1] was -8.8%; in test [2], -1.1%; in test [3] it was -11%.
For `COc1ccc(NC(=O)C2CCCN2C(=O)OC(C)(C)C)cc1` (stereo not given), the results for the inhibition in test [1], in test [2] and in test [3] were 4.1%, 0.9% and -2.4%, respectively.
Take `CC1(C#CC[N+]2(C)CCCCC2)CCC2C(O1)c1ccccc1OC2(C)C` (stereo not given): the inhibition in test [1] was 2.6%; in test [2], -0.8%; in test [3], -2.1%.
Turning to `O=C(O)c1ccc(-c2ccc(O)c(F)c2)cc1`, the inhibition is -6.5% in test [1], -1.7% in test [2] and 0.4% in test [3].
The matching figures for `CCOc1cccc(N2C(=O)CC(N(CCc3ccc(OC)c(OC)c3)C(=O)CC)C2=O)c1` (stereo not given): 4.3%, 0.7% and 0.4%.
The matching figures for `CC(C)C[C@H]1C(=O)N2CCC[C@H]2[C@]2(O)O[C@](NC(=O)[C@@H]3C=C4c5cccc6[nH]c(Br)c(c56)CC4N(C)C3)(C(C)C)C(=O)N12` (stereo not given in full): 5.1%, 1.3% and -5.6%.
Taken in the same sequence, the figures for `CC(=O)CSc1ncnc2c1cnn2-c1ccccc1` were 2.3%, 0.8% and -1.6%.
Take `CC(=O)OCC1OC(n2ccc(=O)[nH]c2=O)C(O)C1O` (stereo not given): the values for the inhibition in test [1], in test [2] and in test [3] were -0.4%, 0.5% and -5.3%, respectively.
